# From ChEMBL document CHEMBL1157539, “Thousands of chemical starting points for antimalarial lead identification” (Nature, 2010)
# Whole data set: some 13,000 compounds, median “IFI” near 4, cut for the highest 2% near 17. Only a selection was taken, and the highest values are over-represented in it overall.
# Assay: GSK_TCMDC: Inhibition Frequency Index (IFI). The number of non-kinase HTS assays where a compound showed > 50 % inhibition, expressed as a percentage of the number of such assays in which the compound was tested
# Type: functional
row,Structure (SMILES),IFI
1,Cc1ccc(NC(=O)c2cnc(N3CCN(c4ccncc4)CC3)c(Cl)c2)cc1,11.9%
2,CCCOc1ccc2ccccc2c1CNCCCCCCNCc1c(OCCC)ccc2ccccc12,17.6%
3,O=C(Nc1ccc2ccccc2c1)c1ccc(CN2CCC(Cc3ccccc3)CC2)cc1,6.21%
4,N=C(NCCCCC1CCCCC1)c1cccc(C(=N)NCCCCC2CCCCC2)n1,19.9%
5,Cc1cc(NCCc2ccccc2)nc(NC(=N)Nc2cccc(F)c2)n1,6.77%
6,O=C(c1cc(C(=O)NC2CCCCC2)c(=O)n(C2CCCCC2)c1)c1cc(F)ccc1O,19.4%
7,Cc1ccc(C(O)CNc2ccnc(Nc3cccc(-c4csc(C)n4)c3)n2)cc1 (stereo unspecified),8.74%
8,Oc1ccc(CCNc2nc(NCCCOc3cccc(CN4CCCCC4)c3Cl)nc(N3CCNCC3)n2)cc1,4.69%
9,C/C=C/C=C/C1=NCCc2cc(OCCC)ccc21,8.76%
10,COc1c(Br)cc(Br)cc1-c1ccc(CN2C3CCCC2CCC3)[nH]1,6.82%
11,COc1ccc2c(=NN=C(C)c3ccccn3)cc(C)[nH]c2c1,4.96%
12,OC1=C2C(=Nc3ccccc3SC2c2cccs2)c2ccccc21 (stereo unspecified),3.5%
13,COc1c(C2CCN(CCCCNC(=O)c3ccc(-c4ccc(Cl)cc4)cc3)CC2)ccc2c1C(C)(C)CCC2(C)C,6.82%
14,CCn1c(-c2nonc2N)nc2c(-c3cccc(Cl)c3)ncc(OCCCNCc3cnc(C)nc3N)c21,7.62%
15,CN(C)CCNC(=O)c1ccc(-c2cnc3ccc(NCc4ccc(Cl)c(Cl)c4)nn23)cc1,9.02%
16,N#Cc1ccc(-c2ccc(C(=O)NCCCCN3CCC(c4ccc5c(c4OCC(N)=O)CCCC5)CC3)cc2)cc1,3.54%
17,c1ccc2c(CNCCCCCCNCc3c(OCC4CC4)ccc4ccccc34)c(OCC3CC3)ccc2c1,18.7%
18,Cc1ccc(C(C(=O)Nc2ccc(N3CCNCC3)c(Cl)c2)c2ccccc2)cc1 (stereo unspecified),18.6%
19,O=C(NC1CCN(Cc2ccsc2)CC1)c1ccc(-c2cccc(C(F)(F)F)c2)s1,16.7%
20,CCCCNc1cc(C)nc(NCc2ccccc2)n1,9.72%
21,CC(C)COc1ccc(Cl)cc1Cc1ccc(-c2nc3ccc(C(F)(F)F)cc3[nH]2)o1,11.3%

row,Structure (SMILES),IFI
1,COc1ccc(C(=O)NC(Nc2ccc([N+](=O)[O-])cc2)C(Cl)(Cl)Cl)cc1 (stereo unspecified),13.4%
2,COc1cccc(NC(=O)Cn2c(C)c(C#N)c3ccccc32)c1,0%
3,Cc1cnc(C(=O)Nc2ccc3c(c2)CCCN(Cc2c[nH]c4cnccc24)C3)cn1,0%
4,CN1CCN(Cc2ccc(-c3ccc4ncnc(Nc5ccc(OCc6ccccc6)cc5)c4c3)o2)CC1,6.98%
5,CC(C)CNCc1cccc(-c2ccc(CN(CCCN3CCN(C)CC3)C(=O)/C=C/c3ccccc3)cc2)c1,5.15%
6,COc1ccc2nc3cc(Cl)ccc3c(Nc3ccc(O)c(CNC(C)C)c3)c2c1,7.64%
7,CN(C)CCOc1ccc2c(=O)cc(CCc3cccc(F)c3F)n(CC(=O)N(C)Cc3ccc(-c4ccc(C(F)(F)F)cc4)cc3)c2c1,2.92%
8,Cn1nccc1C(=O)NCCNCc1ccc(-c2ccc(-c3nc4cc(F)ccc4[nH]3)cc2)cc1,8.91%
9,CCCCCCCN1CC[C@@H](CCCc2ccnc3ccc(OCCCCN/C(N)=N/O)cc23)[C@@H](CC)C1,9.66%
10,CC(C)C[C@H](NC(=O)c1cc2ccccc2s1)C(=O)N[C@H]1CCN(Cc2ccc(OCCCN(C)C)c(Cl)c2)C1,17.2%
11,CCOc1cc2ncnc(Nc3ccc(OCc4c(F)cccc4F)c(OC)c3)c2cc1OCC,0%
12,C#CCCOc1ccc2ccccc2c1CNCCCCCCNCc1c(OCCC#C)ccc2ccccc12,12.8%
13,CSc1ccc(CN2CCC(NC(=O)c3ccc(-c4cccc(C(F)(F)F)c4)s3)CC2)cc1,15.2%
14,Cc1ccc(C2(CN3CCC(NC(=O)c4n[nH]cc4Cl)CC3)CCCCC2)cc1,8.33%
15,CC(C)COc1ccc(Cl)cc1Cc1ccc(-c2nc3cc(N4CCN(C)CC4)ccc3[nH]2)o1,17.2%
16,O=C(Nc1ccc(F)cc1)c1cnc(N2CCN(c3ccncc3)CC2)c(Cl)c1,8.51%
17,Cc1cccc2nc(-c3cccc(-c4ccc(NC(=O)c5ccncc5)cc4)c3)[nH]c12,4.42%
18,Nc1nc(O)c2c(n1)CCc1c(Br)cccc1-2,2.31%
19,N=C(NCCCCCCCCNC(=N)Nc1ccc(Cl)cc1)Nc1ccc(Cl)cc1,3.65%
20,COc1ccc(-c2nccc(NC(=N)NCc3ccccc3)n2)cc1,10.7%
21,CC(C)N1CCN(C(CN2CCN(CCCOc3ccccc3-c3ccccc3)CC2)c2ccc(F)cc2)CC1 (stereo unspecified),13.5%

row,Structure (SMILES),IFI
1,CCc1c(C(=O)NC2CCC(N3CCC(c4ccccc4C)CC3)CC2)[nH]c2ccc(Br)cc12 (stereo unspecified),15.8%
2,CCN(CC)c1ccc(C(c2ccc(N(CC)CC)cc2)c2ccc([N+](=O)[O-])cc2)cc1,4.35%
3,Oc1ccc2nc(NCCCc3ccccc3)nc(NCCCc3ccccc3)c2c1,10.9%
4,Clc1ccc(OCCC2CCN(CCCCCCN3CCCCC3)CC2)cc1Cl,9.87%
5,CC(Cc1ccc(OCCN2CCN(c3cccc(Cl)c3)CC2)cc1)NCC(O)c1cccc(Cl)c1 (stereo unspecified),16.4%
6,CN1CC[C@@H](Oc2cc(NC(=O)Nc3ccc(Cl)c(C(F)(F)F)c3)ccc2Cl)C1,7.63%
7,COc1ccccc1C1CCN(C2CCC(NC(=O)c3cc4ccccc4[nH]3)CC2)CC1 (stereo unspecified),16.4%
8,COc1ccccc1CCNc1ncnc2c1[nH]c1ccc(F)cc12,20.5%
9,Cc1cccc2nc(-c3cccc(-c4cccc(CN5CCCC5CN)c4)c3)[nH]c12 (stereo unspecified),4.95%
10,CCCCOc1cc2c(cc1OCC)C(C=Cc1ccc(Cl)cc1Cl)=NCC2,6.67%
11,C=CCOc1ccc2ccccc2c1CNCCCCCCNCc1c(OCC=C)ccc2ccccc12,19.6%
12,COc1ccc(-c2ccccc2OCCCNc2nc(NCCc3ccc(O)cc3)nc(N3CCNCC3)n2)cc1,13.8%
13,Cc1cnc(Nc2cccc(CCN3CCOCC3)c2)nc1NC(C)C,17.2%
14,O=c1sn(-c2csc3ccccc23)c2ccccc12,18.5%
15,Fc1ccc(NC(S)=NN=Cc2ccccn2)cc1,7.48%
16,Fc1ccc2[nH]c(-c3cccc(-c4ccc(CNCCc5ccncc5)cc4)c3)nc2c1,9.71%
17,COc1ccccc1NC(=O)Nc1cccc(-c2cccc(-c3nc4cccc(C)c4[nH]3)c2)c1,3.03%
18,CC(c1cccc(Nc2nccc(-c3c(-c4cccc(NC(=O)c5c(F)cccc5F)c4)nn4ccccc34)n2)c1)S(C)(=O)=O (stereo unspecified),6.31%
19,CCN1CCC(N(Cc2ccc(-c3ccc(C(F)(F)F)cc3)cc2)C(=O)Cn2c(SCc3cccc(F)c3F)cc(=O)c3ccccc32)C1 (stereo unspecified),7.14%
